Source: PubChem BioAssay (several laboratories)
L929 necroptosis: inhibitors of zVAD-triggered necroptosis, primary screen, L929 cells; L929 zVAD necroptosis rescue, ATP luminescence, 24 h; with zVAD 60 µM; 220,000 compounds, 0.38% hits; viability rescue, % at 10 µM;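 active = activation, scaled between plate controls, above about 75%, limit read from the data; inactive = activation under that limit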;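 also: 0% = zVAD with DMSO and 100% = DMSO alone without zVAD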
TNF necrop inh: inhibitors of TNF-alpha triggered necroptosis, primary screen, cell-based, Jurkat FADD-/-, single concentration; Jurkat FADD-/- TNF necroptosis rescue, ATP luminescence, 24 h; 0 = TNF only, 100 = no-TNF cells; activation (protection from cell death), % at 10 µM; 220,000 compounds, 0.068% hits; AID 463075, 2010;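 active = activation, meaning protection from cell death, of at least 50% relative to plate controls; inactive = activation below 50%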;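 also: necroptosis triggered by 40 ng/mL TNF-alpha added together with compound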
Mcl-1 Bim block: inhibitors of Bim peptide binding to Mcl-1, primary screen, biochemical, bead-based flow cytometry, multiplex. Induced myeloid leukemia cell differentiation protein Mcl-1 (Homo sapiens), Q07820. Bim peptide-Mcl-1 binding. inhibition, % at 10 µM. 190,000 compounds, 0.1% hits. AID 1009, 2008; in the data active = inhibition above about 40%;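 also: 0% = no compound tracer wells and 100% = peptide blocker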
Target sequence (Q07820 whole entry, looked up): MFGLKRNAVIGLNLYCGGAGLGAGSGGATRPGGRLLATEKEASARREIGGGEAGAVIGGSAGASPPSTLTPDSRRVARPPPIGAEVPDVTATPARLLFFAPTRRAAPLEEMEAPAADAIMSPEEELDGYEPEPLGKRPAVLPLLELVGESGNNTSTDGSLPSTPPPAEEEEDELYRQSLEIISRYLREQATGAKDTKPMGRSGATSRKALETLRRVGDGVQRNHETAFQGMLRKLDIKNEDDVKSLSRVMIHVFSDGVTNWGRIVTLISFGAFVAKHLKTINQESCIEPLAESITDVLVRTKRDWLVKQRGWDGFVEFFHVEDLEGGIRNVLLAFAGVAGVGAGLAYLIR
Calpain2 inh: inhibitors of pig calpain II, primary screen, biochemical, fluorogenic peptide substrate, 1536-well. purified calpain II, 30 min. inhibition, % at 16 µM. 220,000 compounds, 0.37% hits. AID 1236, 2008;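 active = inhibition above about 50%, limit read from the data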
Mcl1 Noxa PPI: Mcl-1/Noxa binding inhibitors, primary screen, biochemical, TR-FRET, 1536-well. Induced myeloid leukemia cell differentiation protein Mcl-1 (Homo sapiens), Q07820. inhibition, % at 21.7 µM. TR-FRET Mcl-1/Noxa peptide binding, 2 h. 220,000 compounds, 1.5% hits. AID 1022, 2008;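 active = compounds that cut the protein-peptide binding signal by more than 50% relative to plate controls in a single-dose test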;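 also: His-tagged Mcl-1 with rhodamine Noxa BH3 peptide and terbium anti-His antibody; 0% = Mcl-1 plus Noxa peptide wells and 100% = peptide-only wells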
Mcl1 Bid PPI: Mcl-1/Bid binding inhibitors, primary screen, biochemical, TR-FRET, 1536-well; Induced myeloid leukemia cell differentiation protein Mcl-1 (Homo sapiens), Q07820; TR-FRET Mcl-1/Bid-Dy647 peptide binding; inhibition, % at 21.7 µM; 220,000 compounds, 0.97% hits; AID 1021, 2008;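 active = compounds that cut the binding signal by more than half at the single screening dose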;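 also: His-tagged Mcl-1 with europium anti-His antibody binding Bid BH3 peptide; 0% = Mcl-1 plus peptide wells and 100% = peptide-only wells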
Numbers without * were called inactive. A selection: hits, their analogues and other compounds. The true share with any hit is near 2.8%.

CCOc1ccc2nc(SCC(=O)Nc3ccc4c(c3)OCO4)sc2c1 was read as L929 necroptosis -1, TNF necrop inh -1, Mcl-1 Bim block 9, Calpain2 inh 25, Mcl1 Noxa PPI 2 and Mcl1 Bid PPI -1.
CSc1nc(C)cc(SCC(=O)N/N=C/c2ccccc2)n1 was read as L929 necroptosis 0, TNF necrop inh 3, Mcl-1 Bim block 8, Calpain2 inh -8, Mcl1 Noxa PPI 4 and Mcl1 Bid PPI -13.
Screening Cc1ccc(Cn2cnc3sc4c(c3c2=O)CCC4)c(C)c1 returned L929 necroptosis 0, TNF necrop inh 92*, Mcl-1 Bim block 1, Calpain2 inh -11, Mcl1 Noxa PPI -1 and Mcl1 Bid PPI -14.
`O=C(Nc1cccc2cccnc12)c1ccc(Br)o1` gave L929 necroptosis 76*, TNF necrop inh -5, Mcl-1 Bim block -1, Calpain2 inh -13, Mcl1 Noxa PPI 19 and Mcl1 Bid PPI -3.
Screening O=C1OCc2cc(NC(=O)C3CCCCC3)ccc21 returned L929 necroptosis 2, TNF necrop inh 1, Mcl-1 Bim block 0, Calpain2 inh 52*, Mcl1 Noxa PPI -9 and Mcl1 Bid PPI -14.
For CCOC(=O)c1c(NC(=O)c2ccccc2N(C)S(=O)(=O)c2ccccc2)sc2c1CCCC2 the results were L929 necroptosis 3, TNF necrop inh 0, Mcl-1 Bim block 53*, Calpain2 inh -118, Mcl1 Noxa PPI 8 and Mcl1 Bid PPI -26.
Screening C=CCOc1c2ccc(C(=O)NCc3ccc(OC)cc3)cc2nn1C returned L929 necroptosis 0, TNF necrop inh -3, Mcl-1 Bim block -2, Calpain2 inh -243, Mcl1 Noxa PPI -3 and Mcl1 Bid PPI -16.
For C#CCOCCOCCOCCNc1nc(N2CCN(C(=O)C(Cc3ccc(O)cc3)n3cc(C(N)CC(C)C)nn3)CC2)nc(N2CCN(C(=O)C(Cc3cc4ccccc4[nH]3)n3cc(C(N)Cc4ccc(O)cc4)nn3)CC2)n1 (centres undefined) the results were L929 necroptosis 0, TNF necrop inh 2, Mcl-1 Bim block -5, Calpain2 inh -56, Mcl1 Noxa PPI 37 and Mcl1 Bid PPI 96*.
Screening Cc1ccc(N=Nc2c(C)[nH]n(C(N)=S)c2=O)cc1C returned L929 necroptosis 1, TNF necrop inh -1, Mcl-1 Bim block -1, Calpain2 inh 35, Mcl1 Noxa PPI -1 and Mcl1 Bid PPI -57.
Screening c1cnc2c(OCc3nc4ccccc4[nH]3)cccc2c1 returned L929 necroptosis 0, TNF necrop inh 2, Mcl-1 Bim block 2, Calpain2 inh 56*, Mcl1 Noxa PPI 19 and Mcl1 Bid PPI 8.
Screening O=C(COC(=O)CCCN=C1NS(=O)(=O)c2ccccc21)NC(=O)NC1CCCC1 returned L929 necroptosis 0, TNF necrop inh 0, Mcl-1 Bim block 102*, Calpain2 inh -19, Mcl1 Noxa PPI 12 and Mcl1 Bid PPI -20.
Cc1cccc(C)c1NC(=O)COC(=O)Cc1ccsc1 was read as TNF necrop inh 1, Mcl-1 Bim block 0, Calpain2 inh 26, Mcl1 Noxa PPI 3 and Mcl1 Bid PPI 5.
For CCn1nc(C(=O)Nc2ccc(S(=O)(=O)Nc3ncccn3)cc2)c2ccccc2c1=O the results were L929 necroptosis 3, TNF necrop inh -2, Mcl-1 Bim block 0, Calpain2 inh -12, Mcl1 Noxa PPI 12 and Mcl1 Bid PPI -6.
Screening CCCC(=O)NCCc1cc(OC)c(OC)cc1Br returned L929 necroptosis 0, TNF necrop inh 2, Mcl-1 Bim block 1, Calpain2 inh 16, Mcl1 Noxa PPI 6 and Mcl1 Bid PPI -15.
COc1cccc(N(C(=O)c2cccs2)c2nc3ccccc3s2)c1 was read as L929 necroptosis 1, TNF necrop inh -3, Mcl-1 Bim block 0, Calpain2 inh -171, Mcl1 Noxa PPI -17 and Mcl1 Bid PPI -2.
Screening c1ccc2oc(-c3csc(NCC4CCCO4)n3)cc2c1 (centres undefined) returned L929 necroptosis 1, TNF necrop inh 0, Mcl-1 Bim block 0, Calpain2 inh 18, Mcl1 Noxa PPI 9 and Mcl1 Bid PPI -44.
Screening Cc1cccc(CCNC(=O)CCc2nnc(CCc3ccccc3)o2)n1 returned L929 necroptosis -1, TNF necrop inh 2, Mcl-1 Bim block -1, Calpain2 inh 3, Mcl1 Noxa PPI 5 and Mcl1 Bid PPI -12.
`CCCC(=O)Nc1cccc(NC(=O)c2ccc3c(c2)OCCO3)c1` gave L929 necroptosis 1, TNF necrop inh -5, Mcl-1 Bim block 0, Calpain2 inh 9, Mcl1 Noxa PPI 5 and Mcl1 Bid PPI -26.
Screening Cc1ccc(-n2nnnc2C(Cl)(Cl)c2nnnn2-c2ccc(C)cc2)cc1 returned L929 necroptosis 0, TNF necrop inh -23, Mcl-1 Bim block -9, Calpain2 inh -6, Mcl1 Noxa PPI 53* and Mcl1 Bid PPI -30.
Screening COC(=O)c1ccc(C2Nc3cccc4cccc(c34)N2)cc1 returned L929 necroptosis -1, TNF necrop inh -5, Mcl-1 Bim block 1, Calpain2 inh 22, Mcl1 Noxa PPI 40 and Mcl1 Bid PPI -31.
CSc1nc2ccc(Cl)cc2[nH]1 was read as L929 necroptosis 1, TNF necrop inh 0, Mcl-1 Bim block -1, Calpain2 inh -17, Mcl1 Noxa PPI 5 and Mcl1 Bid PPI -5.
`O=[N+]([O-])c1ccc2[nH]c(O)c(N=NC(=S)Nc3cccnc3)c2c1` gave L929 necroptosis -1, TNF necrop inh -2, Calpain2 inh -44, Mcl1 Noxa PPI 100* and Mcl1 Bid PPI 26.
Screening O=C(NCC1CCCO1)c1ccc2c(=O)n(-c3ccc(F)cc3)c(=S)[nH]c2c1 (centres undefined) returned L929 necroptosis 0, TNF necrop inh 0, Mcl-1 Bim block 48*, Calpain2 inh 7, Mcl1 Noxa PPI -12 and Mcl1 Bid PPI -49.
For COc1ccccc1NC(=O)COC(=O)C1CCN(/C=C/C(=O)C(F)(F)F)CC1 the results were L929 necroptosis 0, TNF necrop inh 2, Mcl-1 Bim block 2, Calpain2 inh 6, Mcl1 Noxa PPI 21 and Mcl1 Bid PPI -23.
For COCCN1C(=O)c2oc3cc(C)c(C)cc3c(=O)c2C1c1cccc(O)c1 (centres undefined) the results were L929 necroptosis 0 and TNF necrop inh 1.
`Cc1cc(Cl)ccc1OCCCC(=O)N/N=C/c1cccc([N+](=O)[O-])c1` gave L929 necroptosis 1, TNF necrop inh 2, Mcl-1 Bim block -5, Calpain2 inh -7, Mcl1 Noxa PPI 13 and Mcl1 Bid PPI 0.
